Consider 15 molecules from PubChem BioAssay.

Calls of active or inactive are those of the source.

The test system of test [1] is Plasmodium falciparum Sir2 (PF13_0152, Sir2A). Put plainly: pfSir2 binders on small-molecule microarrays, primary screen, biochemical, small-molecule microarray, 635 nm fluorescence (AID 1098).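 Also: score merges spot fluorescence intensity with its signal-to-noise ratio.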 The following applies: small-molecule microarray binding, fluorescence 635 nm; higher = more signal.
A short description of test [2]: small-molecule microarray binders of probe aDKK1, primary screen, biochemical, biotinylated probe, 635/667 nm fluorescence (AID 1099).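 Also: score merges 667nm spot fluorescence with signal to noise across triplicate slides; reference of the scale not given here.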 The following applies: higher = more signal.
The nature of test [3]: small-molecule microarray binders of probe aCHRDL2, primary screen, biochemical, biotinylated probe, 635/667 nm fluorescence (AID 1100). The following applies: higher = more signal.
Test [4] in a line: splicing luciferase reporter signal modulators, primary screen, spliceosome inhibition project, cell-based, HEK293, splice +/- reporter (AID 1101).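 Also: HEK293 cells carrying a splicing-competent luciferase reporter gene; test concentration not given here.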 Particulars: luminescence, 24 h, higher = more signal, called active from +8 up or from −8 down.
Test [5] has as its target Fibroblast growth factor 10 (Homo sapiens) (UniProt O15520). Put plainly: FGF10 binders on small-molecule microarrays, primary screen, biochemical, small-molecule microarray, 635 nm fluorescence (AID 1102). Particulars: FGF10 binding, fluorescence 635 nm, higher = more signal.
Test [6] deals with glycogen synthase kinase-3 (GSK3A per assay name; protocol says GSK3B). Put plainly: GSK3 binders on small-molecule microarrays, primary screen, biochemical, small-molecule microarray, 635 nm fluorescence, GSK3A (AID 1103). Also: the record names both GSK3A and GSK3B. The following applies: small-molecule microarray binding, fluorescence 635 nm; higher = more signal.
Test [7] concerns the target Epidermal growth factor receptor (Homo sapiens) (UniProt P00533). Put plainly: EGFR binders on small-molecule microarrays, primary screen, biochemical, small-molecule microarray, 635 nm fluorescence (AID 1104).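 Also: score merges 667 nm emission intensity with spot signal to noise over triplicate slides.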 The following applies: EGFR binding, higher = more signal.
The target of test [8] is Follistatin-related protein 3 (Homo sapiens) (UniProt O95633). Put plainly: FSTL3 binders on small-molecule microarrays, primary screen, biochemical, small-molecule microarray, 635 nm fluorescence (AID 1105).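 Also: score merges emission near 667 nm and signal to noise per printed spot across three slides.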 Particulars: FSTL3 binding, higher = more signal.
In test [9] the target is Dickkopf-related protein 1 (Homo sapiens) (UniProt O94907). Put plainly: DKK1 binders on small-molecule microarrays, primary screen, biochemical, small-molecule microarray, 635 nm fluorescence scan (AID 1106).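 Also: score merges emission near 667 nm with signal to noise over three replicate slides.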 The following applies: DKK1 binding, higher = more signal.
Test [10] relates to Inhibin beta A chain (activin A). Put plainly: INHBA (activin A) binders on microarrays, primary screen, biochemical, small-molecule microarray, 635 nm fluorescence scan (AID 1107).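 Also: mouse activin A protein probed at 4.33 µg/mL on printed slides; score merges bound-protein fluorescence near 667 nm with spot signal-to-noise.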 The following applies: small-molecule microarray binding, higher = more signal.

Chain of Epidermal growth factor receptor (Homo sapiens) (P00533 whole entry, looked up): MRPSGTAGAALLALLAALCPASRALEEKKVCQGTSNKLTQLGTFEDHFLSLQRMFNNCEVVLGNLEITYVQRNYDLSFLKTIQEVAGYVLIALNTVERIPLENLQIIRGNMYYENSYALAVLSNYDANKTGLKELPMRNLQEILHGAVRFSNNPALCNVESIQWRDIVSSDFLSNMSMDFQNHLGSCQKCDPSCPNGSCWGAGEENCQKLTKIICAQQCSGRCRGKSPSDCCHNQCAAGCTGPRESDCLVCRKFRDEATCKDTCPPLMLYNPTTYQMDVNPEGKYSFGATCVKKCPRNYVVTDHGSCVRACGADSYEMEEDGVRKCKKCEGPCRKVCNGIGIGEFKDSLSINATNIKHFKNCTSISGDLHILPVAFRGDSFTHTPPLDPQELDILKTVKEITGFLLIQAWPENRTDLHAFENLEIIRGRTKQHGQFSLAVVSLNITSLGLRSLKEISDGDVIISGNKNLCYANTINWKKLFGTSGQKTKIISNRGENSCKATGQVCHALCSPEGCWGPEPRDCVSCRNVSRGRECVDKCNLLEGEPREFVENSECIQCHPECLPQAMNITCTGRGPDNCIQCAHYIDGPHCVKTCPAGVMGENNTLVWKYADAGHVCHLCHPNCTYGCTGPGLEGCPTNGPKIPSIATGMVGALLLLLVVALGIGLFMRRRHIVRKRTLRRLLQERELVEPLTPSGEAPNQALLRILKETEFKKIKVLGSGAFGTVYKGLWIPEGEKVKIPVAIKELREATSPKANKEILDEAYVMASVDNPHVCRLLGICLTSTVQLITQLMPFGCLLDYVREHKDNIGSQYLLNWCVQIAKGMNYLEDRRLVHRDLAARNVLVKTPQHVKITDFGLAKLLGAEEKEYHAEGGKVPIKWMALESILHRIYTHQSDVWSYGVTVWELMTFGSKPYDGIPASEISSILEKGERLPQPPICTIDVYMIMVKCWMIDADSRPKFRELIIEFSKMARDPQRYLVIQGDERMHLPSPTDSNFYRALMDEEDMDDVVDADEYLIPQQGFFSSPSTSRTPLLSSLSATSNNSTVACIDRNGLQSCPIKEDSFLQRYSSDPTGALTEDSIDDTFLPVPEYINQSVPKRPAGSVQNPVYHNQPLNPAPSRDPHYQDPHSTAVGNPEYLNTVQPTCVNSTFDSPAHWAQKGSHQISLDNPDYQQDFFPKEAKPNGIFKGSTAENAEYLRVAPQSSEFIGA
Chain of Dickkopf-related protein 1 (Homo sapiens) (O94907 whole entry, looked up): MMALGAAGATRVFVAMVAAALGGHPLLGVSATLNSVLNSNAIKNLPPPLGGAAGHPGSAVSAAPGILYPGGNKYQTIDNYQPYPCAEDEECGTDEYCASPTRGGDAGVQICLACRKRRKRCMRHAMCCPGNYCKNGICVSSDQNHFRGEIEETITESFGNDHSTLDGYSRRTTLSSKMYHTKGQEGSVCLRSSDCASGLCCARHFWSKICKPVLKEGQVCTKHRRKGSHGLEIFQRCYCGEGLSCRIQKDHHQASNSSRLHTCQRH
Chain of Follistatin-related protein 3 (Homo sapiens) (O95633 whole entry, looked up): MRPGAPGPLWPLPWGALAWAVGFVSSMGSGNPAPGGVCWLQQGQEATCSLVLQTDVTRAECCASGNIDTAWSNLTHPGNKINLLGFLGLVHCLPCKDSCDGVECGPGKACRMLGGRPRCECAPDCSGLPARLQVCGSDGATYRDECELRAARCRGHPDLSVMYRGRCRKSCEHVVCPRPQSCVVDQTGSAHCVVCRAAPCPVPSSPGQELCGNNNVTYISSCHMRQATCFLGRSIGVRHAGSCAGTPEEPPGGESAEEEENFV
Chain of Fibroblast growth factor 10 (Homo sapiens) (O15520 whole entry, looked up): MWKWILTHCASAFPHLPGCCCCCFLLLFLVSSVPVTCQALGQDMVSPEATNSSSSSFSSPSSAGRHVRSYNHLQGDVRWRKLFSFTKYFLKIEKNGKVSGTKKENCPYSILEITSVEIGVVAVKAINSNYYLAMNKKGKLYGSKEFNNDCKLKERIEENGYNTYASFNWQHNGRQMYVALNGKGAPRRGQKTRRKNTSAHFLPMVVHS

`C=C(/C(=C/C[C@@H](OC(C)=O)c1cccc(OCCO)c1)c1cnc2ccccc2c1)C(C)C`: the composite z-score in test [1] was 0.85; in test [2], -0.268; in [3], 0.0363; in test [5], 0.706; in [6], 0.612; in [7], 0.324. Besides, the values for the composite z-score in [8], in test [9] and in test [10] were 1.37, 0.625 and 1.56, respectively. Moreover, the z-score in test [4] was -0.664 (inactive).
Turning to `Cc1ccc(S[C@]2(C(=O)NCCCN(C)C)CC(=O)N(C3Cc4ccccc4C3)[C@@H]2c2ccc(CO)cc2I)cc1`, the composite z-score in test [1] was 1.58; in test [2], 0.182; in test [3], 0.932; in test [5], -0.795; in [6], -0.719; in test [7], -0.487. In addition, the composite z-score in [8] was -0.335; in test [9], -0.976; in test [10], 0.794. For the same molecule, in test [4], the z-score is -1.53 (inactive).
In the case of `C=CCOC(=O)[C@@H]1[C@H]2C(=O)O[C@H](c3ccccc3)[C@H](c3ccccc3)N2[C@H](c2ccc(OCCOC(=O)[C@H]3C[C@H]4C(=O)N[C@@H](CCCCN(C)C)C(=O)N4[C@H]3c3ccc(O)cc3)cc2)[C@@]12C(=O)Nc1ccc(I)cc12`, the composite z-score in test [1] is 1.52; in test [2], 0.0904; in [3] it was -0.13; in test [5] it was 0.88; in test [6] it was 1.33; in test [7], 0.989. Moreover, the composite z-score in test [8] came out at 1.42; in [9], 1.15; in test [10], 0.291. Besides, in [4], the z-score is 0.676 (inactive).
Turning to `COCCCNC(=O)[C@@]1(CCC(=O)OC(C)(C)C)COC(c2ccc(OCCCO)cc2)=N1`, the composite z-score in [1] was 1.64; in test [2], 0.117; in [3], 0.523; in [5] it was 0.693; in test [6] it was 0.986; in test [7], -0.106. Further, the composite z-score in [8] was 0.219; in [9] it was -0.0833; in test [10], 0.64. The z-score in test [4] was -1.09 (inactive).
With `CC(C)NC(=O)[C@@H]1c2ccccc2C(=O)N(Cc2ccc(OC(F)(F)F)cc2)[C@H]1c1ccc(CO)cc1`, the composite z-score was determined as 0.471 in test [1]; 1.21 in test [2]; 0.696 in test [3]; 1.25 in test [5]; 1.3 in test [6]; 0.272 in test [7]. Further, the figures for the composite z-score in test [8], in [9] and in test [10] were 1.37, 0.657 and 0.237, respectively. In addition, the z-score in test [4] was -0.211 (inactive).
Turning to `CCOC(=O)C1=CC[C@@H](c2ccc(OC)cc2)N(S(=O)(=O)c2ccc(C)cc2)[C@H]1c1ccc(C)cc1`, the composite z-score is 0.71 in test [1]; 0.528 in test [2]; 0.836 in test [3]; 0.642 in test [5]; 1.07 in test [6]; -0.0102 in test [7]. Also, the results for the composite z-score in [8], in test [9] and in [10] were 0.887, -0.346 and 0.588, respectively. Also, the z-score in test [4] is -0.0291 (inactive).
For `CCN(CC)c1ccc(N2CC=CC34O[C@@H]5C=CCCOC(=O)C5[C@H]3C(=O)N(C(C)CO)[C@@H]4C2=O)cc1` (stereo not given in full), the composite z-score in test [1] was 1.85; in test [2] it was -0.24; in [3], 0.477; in test [5], 0.0925; in test [6], 0.519; in test [7], -0.79. Further, the composite z-score in test [8] was -0.157; in test [9], -0.0888; in [10], 1.42. Further, the z-score in [4] was -0.0428 (inactive).
Regarding `COc1ccccc1CN1C(=O)c2ccccc2[C@](Cc2ccccc2I)(C(=O)NCC(C)C)[C@@H]1c1ccc(CO)cc1`, the composite z-score is 1.66 in [1]; 0.736 in test [2]; 1.01 in test [3]; -0.0272 in test [5]; -0.0773 in test [6]; -1.19 in [7]. The composite z-score in test [8] was -0.408; in [9], -1.27; in test [10], -0.316. Besides, the z-score in test [4] was 0.0236 (inactive).
Turning to `C=C(COC)/C(=C/C[C@@H](OC(C)=O)c1ccccc1OCCO)c1cnc2ccccc2c1`, the composite z-score is 1.24 in test [1]; -0.151 in test [2]; -0.112 in [3]; 1.39 in test [5]; 0.344 in test [6]; 0.26 in [7]. For the same molecule, the composite z-score in [8] amounted to 1.44; in test [9], 0.336; in test [10], 1.78. The z-score in test [4] was 0.617 (inactive).
Turning to `COc1cc(C(O)C2C=CC3C(=O)N(c4ccccc4)C(=O)C3N2Nc2ccccc2)cc(OC)c1OC` (stereo not given), the composite z-score in [1] was 1.27; in test [2], 1.03; in [3] it was 1.13; in test [5], 1.25; in test [6], 1.31; in test [7], -0.304. In addition, the composite z-score in test [8] was 1.07; in test [9], -0.586; in [10], 0.484. Further, in test [4], the z-score is 1.28 (inactive).
For the molecule `C=CCN1Cc2ccccc2[C@H]2OC(c3ccc(OCCCO)cc3)=N[C@@]2(CCS(=O)(=O)c2ccccc2)C1=O`, the composite z-score in test [1] turned out to be 1.45; in test [2], 1.07; in [3], 1.35; in test [5] it was 0.728; in [6], 1.26; in test [7], 0.714. In addition, the composite z-score in [8] was determined as 1.38; in [9] it was 0.933; in test [10] it was 0.852. Besides, in test [4], the z-score was 0.767 (inactive).
Turning to `[N-]=[N+]=Nc1ccccc1C[C@@]1(C(=O)NCC(O)CO)N=C(c2ccc(OCCCO)cc2)O[C@@H]1c1ccccc1` (stereo not given in full), the composite z-score was 0.973 in [1]; 0.262 in [2]; 0.9 in [3]; -0.134 in test [5]; 0.119 in [6]; -1.16 in test [7]. The values for the composite z-score in [8], in [9] and in test [10] were -0.932, -1.17 and 0.0121, respectively. In addition, the z-score in test [4] is -0.0949 (inactive).
`COc1ccc(CCNC(=O)[C@@H]2c3ccccc3C(=O)N(Cc3ccccc3OC)[C@H]2c2ccc(CO)cc2)cc1`: the composite z-score in [1] was 1.1; in test [2] it was -0.381; in [3] it was 0.508; in [5], 0.454; in test [6], 0.931; in test [7], 0.0744. Besides, the figures for the composite z-score in test [8], in test [9] and in [10] were 0.172, 0.0163 and 0.414, respectively. Moreover, in test [4], the z-score was 0.295 (inactive).
Take `O=C1NC(=O)C2C1C=CC(C(O)c1ccc(B(O)O)cc1)N2Nc1ccc(Cl)cc1Cl` (stereo not given): the composite z-score in [1] was 0.46; in test [2], 0.704; in [3] it was 0.326; in [5] it was 0.0671; in test [6] it was -0.0838; in test [7], -0.174. Also, the figures for the composite z-score in test [8], in [9] and in test [10] were 0.317, -0.414 and 0.948, respectively. Besides, the z-score in test [4] is 0.379 (inactive).
`CCOC(=O)C1=CC[C@@H](c2ccc(OC)cc2)N(S(=O)(=O)c2ccc(C)cc2)[C@H]1CC`: the composite z-score in test [1] was found to be 0.469; in [2], 0.607; in test [3] it was 0.88; in test [5], 0.996; in [6], 0.811; in test [7], 0.233. For the same molecule, the composite z-score in test [8] came out at 1.1; in test [9] it was 0.106; in test [10], 0.372. Further, the z-score in test [4] was -1.27 (inactive).
